From the supplement of paper PMC10338343
± gives the standard deviation.

The sequences below were run on MILI (PIWIL2) piRISC loaded with piRNA #1 (26 nt) (assay: pre-steady-state target cleavage rate (min^-1); guide: piRNA #1 5'p-UGAGGUAGUAGGUUGUAUAGUAUCCA; MIWI and MILI are mouse PIWI proteins and EfPiwi is from a freshwater sponge; tags in brackets are library labels; higher = faster piRNA-guided slicing of the target). Settings: auxiliary factor: 500 nM mouse GTSF1.
Method in brief: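 The pre-steady-state cleavage rate was calculated from a burst-and-steady-state fit. Data came from Cleave-'n-Seq, in which […] transcribed, DNA-blocked target RNA library was mixed with 1 nM active affinity-purified piRISC carrying one synthetic guide, with or without 500 nM GTSF1 partner protein, in HEPES–potassium acetate buffer at 33 °C for 0–8 or 0–960 min. Uncleaved targets were sequenced and normalised to depth and to weakly complementary targets, three trials were pooled, and k3 was capped at 0.0001 min^-1.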
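Note: 1 nM active piRISC with 0.1 nM target library at 33 °C single turnover.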

Row | Sequence | pre-steady-state target cleavage rate
1 | GGAGACCAUACUAUACAAUCUACUACCUCA | 0.146 ± 0.013
2 | GGAGACCUUACUAUACAACCUACCUACCUCA | 0.148 ± 0.015
3 | GGAGACCUAUGAAUACAACCGUACUACCUCA | 0.00389 ± 0.003
4 | GGAGACCUUACUAUACAACCAACAACCUCA | 0.00353 ± 0.0022
5 | GGAGACCAUACUAUACAAGCUACUAGCUCA | 0.0756 ± 0.022
6 | GGAGACCUAUGAUUACAAGCUUCUACCUCA | 0.00347 ± 0.0023
7 | GGAGACCUAUCUAAACAACCUACUACCUGA | 0.0477 ± 0.013
8 | GGAGACCAUACUAUACAACCUACUACGACA | 0.16 ± 0.025
9 | GGAGACCUAUGAUAUGUUGCUACUCCUCA | < 0.0001
10 | GGAGACCUAUGAAUACAACCUACCUACCUCA | 0.0088 ± 0.0035
11 | GGAGACCUAUGAAUACUACCUACUACGUCA | 0.00344 ± 0.0026
12 | GGAGACCUUUCUAUUCAACCUACUACCUCA | 0.0926 ± 0.012
13 | GGAGACGAUACUAUACAACCUACUACACUCA | 0.202 ± 0.03
14 | GGAGACCUAACUAUACAUCCUAGUACCUCA | 0.0577 ± 0.02
15 | GGAGACCUAACUAAACAACCUACUACCUGA | 0.0558 ± 0.021
16 | GGAGACCUAUGAUUACAACCUACAUCCUCA | 0.00278 ± 0.0025
17 | GGAGACCUAUGAUUACAAGCUACUACCACA | 0.0854 ± 0.022
18 | GGAGACCAUACAUAACAACCUACUACCUCA | 0.0246 ± 0.0068
19 | GGAGAGGAUUCUAUACAACCUAGUACCUCA | 0.0548 ± 0.0098
20 | GGAGACCUAUGAUAUCUAACCUACUACCUCA | 0.00471 ± 0.0023

Row | Sequence | pre-steady-state target cleavage rate
21 | GGAGACCUAUGUAUACAACCUACUCCCUCA | 0.0316 ± 0.0063
22 | GGAGUGGAAACUAAACAACCUACUACCUCA | 0.201 ± 0.02
23 | GGAGACCUAUGUAAACUACCUACUACCUCA | 0.00288 ± 0.0026
24 | GGAGACCUAUGUAUACAAGGAACUACCUCA | 0.00296 ± 0.0028
25 | GGAGUGCAUACUUUACAACCUACUACCUCA | 0.166 ± 0.0083
26 | GGAGAGGAUAGAAUACAACCUACUACCUCA | 0.096 ± 0.01
27 | GGAGACCUAACUAUAGUUCCUACUACCUCA | 0.0706 ± 0.013
28 | GGAGACCUUACAAUACAACCUACAACCUCA | 0.111 ± 0.011
29 | GGAGACCUAACUAUACAACCUAGUUCCUCA | 0.00721 ± 0.0051
30 | GGAGACCUAUGAUAUGAACCUGCUACCUCA | < 0.0001
31 | GGAGACCUAUGAUAACAAGCUACUACCACA | 0.0117 ± 0.0047
32 | GGAGACCUAACUAUUCAACCUACUAGCUCA | 0.089 ± 0.024
33 | GGAGACCUAACUAUACAUCCUACUACCACA | 0.251 ± 0.046
34 | GGAGACCUAUGAUAUGAACCUAGCUACCUCA | < 0.0001
35 | GGAGACCUUACUAAACAACCUUCUACCUCA | 0.00652 ± 0.0027
36 | GGAGACCUAACAAUACAACCUACUACGUCA | 0.023 ± 0.0089
37 | GGAGACCUAUGAUAACAUCCUACAACCUCA | 0.00633 ± 0.0025
38 | GGAGACCUAUGAAUACAACCUACUUACCUCA | 0.00968 ± 0.0023
39 | GGAGACCUAUCAAUACAAGCUACUACCUCA | 0.108 ± 0.013
